Gli-Sufu antag: Gli-Sufu pathway antagonism; Sufu-KO-LIGHT fibroblasts, Gli luciferase reporter luminescence; inhibition, % at 5 µM; hit rate 0.74% among 340,000;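 active = inhibition above about 55%, limit read from the data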;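 note: 0% = DMSO-treated cells and 100% = wells with medium but no cells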
MPTP block: inhibitors of mitochondrial permeability transition pore; hit rate 1.4% among 360,000; inhibition, % at 10 µM; isolated mouse mitochondria, Ca2+ swelling absorbance, 30 min;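 active = inhibition of 50% or more, scaled per plate between neutral and stimulator controls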;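 note: 0% = DMSO wells given calcium and 100% = 1 mM EGTA wells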
NR3A LBD binder: modulators (binders) of human NR3A ligand-binding domain; NR3A LBD differential scanning fluorimetry, Tm shift; 0% = protein alone, 100% = glycine-bound protein; Tm shift relative to glycine control, % at 25 µM; hit rate 2.5% among 340,000; AID 1259313;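 active = melting temperature shift of at least 10% of the positive control shift, at one fixed dose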
Mdm2-MdmX inh: disrupts the human Mdm2-MdmX interaction; SaOS-2 split-luciferase Mdm2/MdmX complementation, luminescence; inhibition, % at 8 µM; hit rate 3% among 330,000;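 active = inhibition of at least 50% at 8 µM in the primary screen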
Target sequence (O15151 whole entry, looked up): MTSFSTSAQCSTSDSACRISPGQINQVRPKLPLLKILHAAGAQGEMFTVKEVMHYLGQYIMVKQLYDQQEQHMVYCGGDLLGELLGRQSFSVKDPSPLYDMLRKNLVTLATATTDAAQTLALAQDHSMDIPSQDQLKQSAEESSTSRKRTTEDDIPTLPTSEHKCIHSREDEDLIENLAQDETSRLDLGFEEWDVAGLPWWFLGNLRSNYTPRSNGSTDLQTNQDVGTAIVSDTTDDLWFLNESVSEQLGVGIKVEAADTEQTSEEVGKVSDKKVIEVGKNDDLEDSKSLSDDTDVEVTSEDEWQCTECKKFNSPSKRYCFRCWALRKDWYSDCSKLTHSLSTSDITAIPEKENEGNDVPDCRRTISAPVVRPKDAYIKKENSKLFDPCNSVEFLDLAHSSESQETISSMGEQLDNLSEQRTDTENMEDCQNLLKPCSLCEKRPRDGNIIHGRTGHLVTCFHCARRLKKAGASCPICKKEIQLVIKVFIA
Target sequence (Q00987 whole entry, looked up): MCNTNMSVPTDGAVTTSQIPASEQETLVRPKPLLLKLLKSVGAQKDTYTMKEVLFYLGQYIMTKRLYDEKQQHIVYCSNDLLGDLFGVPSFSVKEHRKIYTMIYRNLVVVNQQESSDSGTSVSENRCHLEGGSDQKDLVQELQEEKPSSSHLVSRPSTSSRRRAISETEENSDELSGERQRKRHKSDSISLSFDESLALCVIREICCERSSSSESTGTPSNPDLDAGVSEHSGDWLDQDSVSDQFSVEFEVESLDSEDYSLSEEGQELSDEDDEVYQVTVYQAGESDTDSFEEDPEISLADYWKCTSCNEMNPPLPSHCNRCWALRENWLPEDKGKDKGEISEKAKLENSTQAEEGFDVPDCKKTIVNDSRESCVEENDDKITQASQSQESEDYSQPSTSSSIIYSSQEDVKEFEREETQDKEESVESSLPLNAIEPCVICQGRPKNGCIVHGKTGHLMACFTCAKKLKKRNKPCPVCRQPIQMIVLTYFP
Beta apoptosis: beta cell apoptosis inhibition. INS-1E cytokine-induced death, ATP luminescence, 48 h; percent of positive-control rescue, neutral wells zero. protection from apoptosis, % (concentration not given with the values). hit rate 0.8% among 300,000;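 active = Every replicate reaches about 75%, or at least half do and their mean reaches it too, limit read from the data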;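 note: 0% = cytokine-treated negative control wells and 100% = positive control rescue; higher means more ATP so stronger rescue from cytokine killing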
CSC inhib: blocks cancer stem cells; inhibition, % at 7.5 µM; cancer stem cell-like cells viability, luminescence; hit rate 1.1% among 300,000; in the data active = inhibition above about 75%; tested in HMLE shEcad cells
Rh123 counter: Rhodamine 123 counter-screen of mitochondrial pore hits; shares compounds with MPTP block; isolated mitochondria, membrane potential, Rhodamine 123 fluorescence; AID 624504; inhibition, % at 10 µM; hit rate 78% among 5,000; in the data active = inhibition above about 22%;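 note: 0% = DMSO vehicle and 100% = positive control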
MPTP swell DR: MPTP inhibition, dose response swelling confirmation. shares compounds with MPTP block. isolated mitochondria swelling, absorbance. IC50, µM. hit rate 58% among 780; in the data active = IC50 below about 20 µM
MPTP cs DR: active in counter-screen for permeability transition pore inhibitors; hit rate 49% among 780; isolated mitochondria counterscreen, fluorescence read-out; IC50, µM; shares compounds with MPTP block; in the data active = IC50 below about 80 µM
Numbers without * were called inactive; i = inactive; ? = inconclusive; nt = no result shown; + = active, no number. Hits are enriched below; roughly 6.6% of the tested compounds scored in any of these assays.

SMILES | Gli-Sufu antag | MPTP block | NR3A LBD binder | Mdm2-MdmX inh | Beta apoptosis | CSC inhib | Rh123 counter | others
O=S(=O)(c1ccc(NC(=S)NCc2ccco2)cc1)N1CCCCC1 | 2.2 | 78.6* | 1.5 | 19.5 | -2.0 | 10.9 | 92.1*
COc1cc(CNCc2c[nH]c3ccccc23)cc(OC)c1 | 5.8 | 59.6* | 0.5 | 17.6 | 20.1 | nt | 0.6 | MPTP swell DR=6.29*;MPTP cs DR=52.7*
O=C(CN1C(=O)c2ccccc2C1=O)c1ccccc1 | -2.8 | 2.8 | -3.0 | -4.7 | 1.3 | 5.8 | nt
CC(C)Sc1cc(N2CCOCC2)nc(-c2ccccc2)n1 | 1.4 | 50.0* | 0.9 | -8.2 | -5.8 | 23.9 | -8.6 | MPTP swell DR=>100;MPTP cs DR=77*
CCC(C)NCCCOc1ccc(Cl)cc1C(C)(C)C (stereo not drawn) | 0.5 | 0.5 | 1.6 | 7.0 | 5.7 | -0.2 | nt
COC(=O)Cc1cc(C)cc2c(=O)cc(-c3ccoc3)oc12 | 6.3 | 4.9 | -4.4 | 14.7 | -1.5 | 1.9 | nt
Cc1nc(SCC(=O)Nc2cc(C(N)=O)cc(C(N)=O)c2)c2c(C)c(C)sc2n1 | 0.2 | 0.7 | -0.1 | 16.7 | -1.5 | 6.0 | nt
COC(=O)CSc1nc(C)cc(C(F)(F)F)c1C#N | -1.9 | 0.6 | 0.1 | 9.0 | -0.5 | 5.8 | nt
COc1ccc(N(CC(=O)NC2CCCC2)C(=O)CCC(=O)Nc2cc(C)on2)cc1OC | 1.1 | -1.6 | 0.0 | 11.9 | -5.9 | 3.3 | nt
C/C(=N/Nc1ccc([N+](=O)[O-])cc1)c1ccc(C)cc1C | -0.3 | 65.0* | 23.6* | -7.5 | 11.8 | ? | 60.5*
CC(C)(C)OC(=O)N1CCN(C(c2ccnc3ccccc23)c2nnnn2-c2ccc3c(c2)OCCO3)CC1 (stereo not drawn) | nt | -0.6 | nt | nt | nt | nt | nt
Cc1c(CCOC(=O)c2ccccc2)sc[n+]1Cc1ccccc1 | -5.1 | 0.4 | -5.2 | 0.9 | -16.8 | nt | nt
CN(CC(=O)Nc1cccc(F)c1)CC(=O)Nc1ccccc1[N+](=O)[O-] | nt | 77.9* | 0.5 | 11.1 | -4.7 | -7.1 | 51.0*
Oc1cccc(C(O)CNCc2ccc(OCc3ccc(Cl)cc3Cl)cc2)c1 (stereo not drawn) | 9.8 | 82.9* | -6.3 | 6.3 | 5.2 | 78.1* | -11.6 | MPTP swell DR=6.74*;MPTP cs DR=43*
CC(C)[C@H](NC(=O)c1ccc(F)cc1)C(=O)N(C)Cc1cccs1 | 2.0 | 0.7 | 1.7 | 9.6 | -2.3 | -2.7 | nt
CNC(=O)c1cccc(NC(=O)c2cc(-c3ccccc3)nc3c2cnn3C(C)C)c1 | -0.5 | 2.5 | 8.0 | 37.5 | 5.6 | 32.2 | nt
Cc1nn(-c2cccc(Cl)c2)c2nc(C(F)(F)F)[nH]c(=O)c12 | 2.9 | 98.2* | -0.4 | 7.7 | 13.1 | 29.8 | 53.1*
Cc1cccc(NC(=O)c2ccc(N3CCOCC3)c([N+](=O)[O-])c2)n1 | -37.4 | 1.4 | -1.5 | -16.5 | -10.4 | -5.4 | nt
COc1ccc(N(CC(=O)NCCC2=CCCCC2)S(=O)(=O)c2ccccc2)cc1OC | 4.4 | -1.5 | -1.1 | 15.4 | 1.2 | -8.3 | nt
CC(C)(C(=O)c1cccnc1)c1cccnc1 | 28.8 | -0.4 | -0.8 | 8.5 | -10.9 | -5.7 | nt
COc1ccc2c(c1)S/C(=C\C(=O)c1ccncc1)N2C | 6.1 | -0.7 | -10.8 | -66.8 | 0.1 | -9.0 | nt
O=C(Nc1ccc(Cl)c(Cl)c1)C1=Cc2ccccc2OC1 | 2.4 | 88.6* | 18.6* | -46.9 | -3.8 | 50.4 | 91.5*
CC(C)C[C@H]1CN(CCCC[C@H]2CNC(=O)C(=O)N2CCc2ccccc2)C(=O)C(=O)N1CCc1ccc(O)cc1 | nt | -2.1 | nt | nt | nt | nt | nt
COc1cc(/C=C/c2ccc3cccc([N+](=O)[O-])c3n2)ccc1OCC(=O)O | -0.1 | 0.9 | 1.6 | 21.3 | 1.9 | 7.3 | nt
CC1=CC(C)(C)N2C(=O)C3(N=C(N)NC(Nc4ccccc4)=N3)c3cc(C)cc1c32 (stereo not drawn) | 15.0 | 88.4* | -4.2 | 19.2 | -3.1 | 2.4 | -11.9 | MPTP swell DR=9.31*;MPTP cs DR=>80
SMILES | Gli-Sufu antag | MPTP block | NR3A LBD binder | Mdm2-MdmX inh | Beta apoptosis | CSC inhib | Rh123 counter | others
Cc1cc(C)c2nc(N(CCCN(C)C)C(=O)C3=COCCO3)sc2c1 | 21.9 | 61.3* | -0.3 | 42.3 | nt | 5.3 | -15.7 | MPTP swell DR=11.8*;MPTP cs DR=>80
C[C@@H](C(=O)Nc1ccc2c(c1)OCO2)n1c(=O)[nH]c2ccccc2c1=O | 27.6 | -2.0 | -4.4 | -24.4 | 1.7 | 19.3 | nt
O=S1(=O)CC(N2CC=CC2)CN1Cc1cn(Cc2ccc(F)cc2)nn1 (stereo not drawn) | nt | -1.1 | nt | nt | nt | nt | nt
Cc1ccc(NC(=O)CC(O)(C(F)(F)F)C(F)(F)F)cc1 | 25.3 | 63.8* | -0.7 | 4.6 | 1.7 | -0.9 | 81.5*
Cc1cc(C(=O)NNC(=O)COc2ccccc2Cl)n[nH]1 | -0.3 | 0.2 | 0.8 | -7.2 | -9.2 | nt | nt
C1=C(c2ccc(-c3ccccc3)cc2)Nc2ncnn2C1c1ccco1 (stereo not drawn) | -0.2 | 58.1* | -8.6 | nt | nt | nt | 8.9
C/C(=N\NC(=O)c1cccc(Cl)c1)C1C(=O)c2ccccc2C1=O | -27.8 | 88.6* | 8.0 | -14.6 | 10.4 | 92.6* | 85.3*
O=C(Nc1cccc(C(F)(F)F)c1)c1cccnc1NCCc1ccccc1 | -3.8 | 80.1* | 27.8* | 16.5 | -0.9 | 57.9 | 70.5*
O=C(c1cc(-c2ccccc2)nc2ccccc12)N1CCOCC1 | 4.3 | -1.7 | -5.5 | 1.9 | -4.3 | -10.8 | nt
CCOc1ccc(/C(C)=N/N2C(=O)C(CC(=O)Nc3ccc(OC)cc3[N+](=O)[O-])SC2=Nc2cccc(C)c2C)cc1 (stereo not drawn) | -21.9 | -1.6 | -2.9 | 31.5 | 9.5 | -10.4 | nt
COc1ccc(CC(=O)Nc2ccc(-c3noc(-c4cccc(OC)c4)n3)cc2)cc1 | -17.2 | -1.1 | -10.8 | 38.9 | 7.3 | -4.9 | nt
O=c1cc(-c2ccccc2)nc(/C=C/c2ccccc2)[nH]1 | -2.3 | 5.1 | -1.4 | 0.0 | -2.6 | 20.2 | nt
CCCOc1ccc(/C=C/C(=O)Nc2ccc([N+](=O)[O-])cc2)cc1 | -8.5 | 82.3* | 27.2* | -17.4 | 34.7 | 25.2 | 86.3*
O=C(NC(Cc1c[nH]c2ccccc12)C(=O)N1CCOCC1)c1cccs1 (stereo not drawn) | -7.6 | -0.9 | 2.4 | 7.3 | -2.3 | 0.1 | nt
CC(C)CNC(=O)C1(C)CCCN1C(=O)Cc1cccc2ccccc12 (stereo not drawn) | nt | -0.5 | nt | nt | nt | nt | nt
CNCCC1Sc2ccccc2Oc2ccccc21 (stereo not drawn) | -0.5 | 61.2* | -0.3 | 28.3 | -3.4 | -12.6 | -5.7 | MPTP swell DR=10.5*;MPTP cs DR=>80
CCOC(=O)c1[nH]c(C)c(/C(O)=C2\C(=O)C(=O)N(CCN3CCOCC3)C2c2cccs2)c1C (stereo not drawn) | 9.3 | + | -1.0 | 25.0 | -5.0 | 60.0 | 1.0
CCCCc1cc(=O)oc2cc(OCc3cc(OC)c(OC)c(OC)c3)c(Cl)cc12 | 2.8 | 87.5* | 0.7 | 36.7 | 1.3 | -6.2 | -4.1 | MPTP swell DR=2.98*;MPTP cs DR=5.05*
COc1ccccc1NS(=O)(=O)c1cccc(NC(=O)Nc2ccccc2)c1 | 3.8 | 82.0* | 22.2* | 24.9 | 1.9 | 2.6 | 86.2*

Assay outcomes deposited in PubChem by several laboratories.
